Hits are enriched below; roughly 7.3% of the tested compounds scored in any of these assays.
KinaseGlo FLuc: counter-screen: inhibitors of Kinase-Glo firefly luciferase; AID 1379; Q27757; actives 0.28% (n = 200,000); Kinase-Glo luciferase, ATP luminescence, 8 min; Potency, µM (top dose mostly 38.3 µM), for the others: at the top dose activity change, negative = inhibition, most hits filed as inhibitors; further: on the % scale 0 is the no-effect control and ±100 the full control effect; nearly all actives have a fitted effect of over 60% in size
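Compounds were added to a substrate mix at pH 7.2 (50 mM imidazole, 10 uM ATP, within the enzyme's linear range), followed by Kinase-Glo detection reagent; luminescence was measured after 8 minutes at ambient temperature.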
NPC1 prom act: NPC1 promoter activation | Huh7 NPC1 promoter luciferase reporter, 24 h | Potency, µM (titrated, usually from 9.22 µM), for the others: at the highest dose activation, actives largely listed as activators | actives 2.4% (n = 320,000); further: % of control where 0% means no effect; nearly all actives have a fitted effect of over 60% in size
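Cells: Huh7 expressing luciferase under the NPC1 promoter, 1500/well. Seeded 2 h, compound added, incubated 24 h at 37 °C. Luciferase reagent, 10 min ambient, then luminescence.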
FLuc counter: inhibits or activates purified firefly luciferase, miR-21 counter-screen; purified FLuc, Km substrates, luminescence inhibition; Potency, µM (titrated, usually from 57.5 µM), inactives show at the top dose activity change, negative = inhibition, usual class: inhibitors; actives 6.9% (n = 360,000); AID 588342;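 further: plate controls were vehicle for no effect and reference inhibitor for full effect; nearly all actives have a fitted effect of over 55% in size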
Target sequence (P08659 whole entry, looked up): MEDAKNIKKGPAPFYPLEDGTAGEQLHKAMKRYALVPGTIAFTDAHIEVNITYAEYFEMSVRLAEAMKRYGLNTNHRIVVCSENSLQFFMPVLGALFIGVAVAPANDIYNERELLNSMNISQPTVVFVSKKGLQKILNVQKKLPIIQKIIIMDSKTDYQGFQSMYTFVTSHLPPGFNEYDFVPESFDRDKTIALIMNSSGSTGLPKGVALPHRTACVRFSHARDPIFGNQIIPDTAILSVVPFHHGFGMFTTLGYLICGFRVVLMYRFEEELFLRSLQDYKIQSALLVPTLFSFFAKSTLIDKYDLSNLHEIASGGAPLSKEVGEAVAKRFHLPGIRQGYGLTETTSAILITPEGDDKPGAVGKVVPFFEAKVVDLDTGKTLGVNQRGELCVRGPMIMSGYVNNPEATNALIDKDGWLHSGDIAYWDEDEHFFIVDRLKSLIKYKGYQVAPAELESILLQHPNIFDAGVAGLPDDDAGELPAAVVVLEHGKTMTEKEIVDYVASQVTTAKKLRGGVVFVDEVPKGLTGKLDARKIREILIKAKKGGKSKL
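Biochemical qHTS of compounds, final roughly 60 µM downward over six points, against 10 nM purified firefly luciferase using Km concentrations of substrates (10 uM D-luciferin, 10 uM ATP) in Tris acetate pH 7.5 buffer; luminescence output.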
ELG1 genotoxic: inducers of genotoxicity in HEK293T ELG1-luciferase cells; HEK293T ELG1-luciferase reporter, luminescence, 16 h; Potency, µM (series often up to 46 µM), for the others: top-dose activity change, positive = activation, usual class: activators; actives 1.3% (n = 330,000); further: % of control where 0% means no effect; nearly all actives have a fitted effect of over 60% in size
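HEK293T cells expressing luciferase-tagged ELG1 were treated with compound or DMSO for 16 hr at 37°C. Luciferase activity was then read after 30 min with ONE-Glo at room temperature; rising signal flags genetic stress.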
SMN2 splice enh: increases expression of the SMN2 splice variant; HEK293 SMN2-luciferase splicing reporter, luminescence, 30-36 h; Potency, µM (doses to about 46.1 µM), without a hit: at the top dose activity change, positive = activation, hits mostly activators; actives 2.8% (n = 210,000); AID 1458; further: % of control where 0% means no effect; nearly all actives have a fitted effect of over 55% in size
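HEK293 cells carry an SMN2 minigene-luciferase reporter in which exon 7 inclusion puts luciferase in frame. Cells were seeded at 2000 cells/well, attached for 10-12 hours, then exposed to compounds for 30-36 hours at 37C before ONE-Glo luminescence.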
Rab9 prom act: activators of Rab9 promoter; Huh7 Rab9 promoter-luciferase reporter, luminescence, 24 h; Potency, µM (series often up to 9.22 µM), without a hit: at the highest dose activation, negative = inhibition, actives largely listed as activators; actives 2.8% (n = 320,000); further: % of control where 0% means no effect; nearly all actives have a fitted effect of over 60% in size
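Luminescence from Amplite-detected luciferase (10 minutes, ambient) reports Rab9 promoter activation. Before that, stable Rab9-luciferase Huh7 cells (1500/well, reduced-serum OP-MEM I plus 10% FBS) were exposed to compound for 24 hours at 37C.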
Starred values were filed as active, the others as inactive. The call rests on the fitted dose curve; in most records, active means well fitted curve in the direction sought with a large enough effect; inconclusive means small, poorly fitted or top-dose-only effect, or another doubt; inactive means no such curve, though single readings can be large; an effect the other way counts as inactive or inconclusive. Potency means the concentration at half of the fitted maximal effect.

COc1ccc(OCC(=O)N/N=C/c2ccsc2)cc1 was read as KinaseGlo FLuc -5%, NPC1 prom act 0%, FLuc counter inconclusive, ELG1 genotoxic 3%, SMN2 splice enh 6% and Rab9 prom act -5%.
CC(CC(=O)Nc1nc2ccccc2[nH]1)n1ccnc1 (stereo not drawn) was read as KinaseGlo FLuc 0%, NPC1 prom act 0%, FLuc counter -4%, ELG1 genotoxic 0%, SMN2 splice enh 5% and Rab9 prom act 10%.
`O=C(NCC(c1cccnc1)N1CCN(c2ccccc2)CC1)OCc1ccccc1` (stereo not drawn) gave KinaseGlo FLuc 4%, NPC1 prom act 2%, FLuc counter -1%, ELG1 genotoxic 0%, SMN2 splice enh -82% and Rab9 prom act -9%.
Screening C=CCNc1oc(-c2ccc(OC)cc2)nc1C#N returned KinaseGlo FLuc 7%, NPC1 prom act inconclusive, FLuc counter 8.5µM*, ELG1 genotoxic 15µM*, SMN2 splice enh inconclusive and Rab9 prom act 2.8µM*.
For Cc1cc(-c2nc3ccccc3c(=O)o2)ccc1[N+](=O)[O-] the results were NPC1 prom act 27%, FLuc counter 2.7µM*, ELG1 genotoxic inconclusive and Rab9 prom act 16%.
Screening Cc1c(CC(=O)O)c(=O)oc2cc(OCc3ccc(Cl)cc3)ccc12 returned NPC1 prom act 12%, FLuc counter 8.5µM*, ELG1 genotoxic 6% and Rab9 prom act 15%.
For O=C(NC1CCN(C(=O)Nc2cccc(F)c2)CC1)c1ccco1 the results were NPC1 prom act 3%, FLuc counter -2%, ELG1 genotoxic 5% and Rab9 prom act 9%.
For CCOC(=O)c1c(NC2OC(=O)c3c2ccc(OC)c3OC)sc(C(=O)OC(C)(C)C)c1C (stereo not drawn) the results were KinaseGlo FLuc 0%, NPC1 prom act 26%, FLuc counter 17µM*, ELG1 genotoxic inconclusive and Rab9 prom act 22%.
`Cc1ccc(CNC(=O)C2CCC(CNc3c(N4CCC(C)CC4)c(=O)c3=O)CC2)cc1` (stereo not drawn) gave NPC1 prom act -2%, FLuc counter 5%, ELG1 genotoxic -1% and Rab9 prom act -4%.
Screening C=CCN=c1scc(-c2ccco2)n1/N=C/c1ccc(O)c(O)c1O returned NPC1 prom act 20%, FLuc counter 4.8µM*, ELG1 genotoxic inconclusive and Rab9 prom act inconclusive.
Screening COc1ccc(OC)c(CCNC(=O)CN2C(=O)CC(C)(C)S(=O)(=O)c3ccccc32)c1 returned KinaseGlo FLuc 3%, NPC1 prom act -1%, FLuc counter 3%, ELG1 genotoxic 0%, SMN2 splice enh 8% and Rab9 prom act 2%.
COc1ccc(-c2cc(C(=O)N3CCCC(C(F)(F)F)C3)c3ccccc3n2)cc1 (stereo not drawn) was read as NPC1 prom act -1%, FLuc counter 6µM*, ELG1 genotoxic -6% and Rab9 prom act -7%.
`CC(C)(C)C(=O)/C=C(N)/C=C/c1ccccc1` gave KinaseGlo FLuc -9%, NPC1 prom act inconclusive, FLuc counter 12µM*, ELG1 genotoxic inconclusive, SMN2 splice enh 14% and Rab9 prom act 7%.
Screening CCOC(=O)c1cccc(NC(=O)NCc2ccc3c(c2)CCN3C(=O)CC)c1 returned FLuc counter -13%.
For Cc1cccc(OCc2nc3ccccc3c(=O)n2N)c1 the results were KinaseGlo FLuc -9%, NPC1 prom act inconclusive, FLuc counter 17µM*, ELG1 genotoxic inconclusive, SMN2 splice enh inconclusive and Rab9 prom act inconclusive.
`COc1ccc(N(C)S(=O)(=O)c2cccc(C(=O)Nc3ccc4c(c3)OCCO4)c2)cc1` gave KinaseGlo FLuc 0%, NPC1 prom act 0%, FLuc counter -9%, ELG1 genotoxic -13%, SMN2 splice enh 9% and Rab9 prom act -8%.
Screening N/C(=N\OC(=O)c1ccco1)c1cccc(Br)c1 returned KinaseGlo FLuc 10%, NPC1 prom act 18%, FLuc counter 6.7µM*, ELG1 genotoxic 8.2µM*, SMN2 splice enh inconclusive and Rab9 prom act 18%.
CCn1c(SCC(=O)N2CCCC2)nc2ccccc21 was read as KinaseGlo FLuc 6%, NPC1 prom act -6%, FLuc counter 3%, ELG1 genotoxic 0%, SMN2 splice enh 2% and Rab9 prom act 1%.
For CC(=O)N1CCN(c2ccc(NC(=O)c3ccc4ccccc4c3)cc2)CC1 the results were NPC1 prom act 25%, FLuc counter -11%, ELG1 genotoxic 4% and Rab9 prom act inconclusive.
`COc1ccc(/C=N/NC(=O)c2nn(-c3ccccc3)c(=O)c3c(N)scc23)cc1` gave KinaseGlo FLuc -1%, NPC1 prom act -3%, FLuc counter 9.5µM*, ELG1 genotoxic 0%, SMN2 splice enh 5% and Rab9 prom act 4%.
`COc1ccc(-n2ncc3c(N4CCN(c5cccc(C)c5C)CC4)ncnc32)cc1` gave NPC1 prom act -10%, FLuc counter 0%, ELG1 genotoxic 1% and Rab9 prom act -1%.
For COc1cc(Cl)c(C)cc1NC(=O)c1sc2nc3n(c(=O)c2c1C)CCCCC3 the results were FLuc counter -1%.
Screening CC(C)C[C@@H](CSc1ccc(Br)cc1)N1CCN(C)CCC1=O returned NPC1 prom act 3.5µM*, FLuc counter 19µM*, ELG1 genotoxic inconclusive and Rab9 prom act inconclusive.
Cc1ccc(NC(=O)CCSCCC(=O)Nc2ccc(C)c(C)c2)cc1C was read as KinaseGlo FLuc -7%, NPC1 prom act -1%, FLuc counter 17µM*, ELG1 genotoxic 0%, SMN2 splice enh -1% and Rab9 prom act -4%.
COc1ccc(C(=O)Nc2nccs2)cc1 was read as NPC1 prom act 2.2µM*, FLuc counter 19µM*, ELG1 genotoxic inconclusive and Rab9 prom act 3.2µM*.
For O=C(NN=C1CCCC1)c1cccs1 the results were KinaseGlo FLuc -7%, NPC1 prom act -4%, FLuc counter -3%, ELG1 genotoxic 9%, SMN2 splice enh 32% and Rab9 prom act -3%.
For Cc1nn(C)c(C)c1S(=O)(=O)N1CCC(C(=O)NCC2COc3ccccc3O2)CC1 (stereo not drawn) the results were KinaseGlo FLuc -2%, NPC1 prom act -1%, FLuc counter 0%, ELG1 genotoxic 2%, SMN2 splice enh -4% and Rab9 prom act -7%.
For Cc1c(Cl)cccc1NC(=O)CNC(=O)Cc1n[nH]c(=O)c2ccccc12 the results were ELG1 genotoxic 1%.
